The record followed here is PubChem BioAssay AID504339 (National Center for Advancing Translational Sciences (NCATS), 2011).

About 17,000 (4.4%) of roughly 390,000 compounds were called active. Inconclusive results (about 8%) are left out. The entries come from a sample that favours actives as a whole. Unmarked numbers belong to inactive results. Calls come from the whole dose curve; as a rule, active = well fitted inhibition curve with a large enough effect; inconclusive = small, poorly fitted or top-dose-only effect; inactive = no such curve, though single readings can be large or run the other way.
% is set by controls: 0 for no effect and ±100 for the full control effect; potency is the fitted concentration of half-maximal effect.

Chain of Lysine-specific demethylase 4A (Homo sapiens) (O75164 whole entry, looked up, the tested form may be a part): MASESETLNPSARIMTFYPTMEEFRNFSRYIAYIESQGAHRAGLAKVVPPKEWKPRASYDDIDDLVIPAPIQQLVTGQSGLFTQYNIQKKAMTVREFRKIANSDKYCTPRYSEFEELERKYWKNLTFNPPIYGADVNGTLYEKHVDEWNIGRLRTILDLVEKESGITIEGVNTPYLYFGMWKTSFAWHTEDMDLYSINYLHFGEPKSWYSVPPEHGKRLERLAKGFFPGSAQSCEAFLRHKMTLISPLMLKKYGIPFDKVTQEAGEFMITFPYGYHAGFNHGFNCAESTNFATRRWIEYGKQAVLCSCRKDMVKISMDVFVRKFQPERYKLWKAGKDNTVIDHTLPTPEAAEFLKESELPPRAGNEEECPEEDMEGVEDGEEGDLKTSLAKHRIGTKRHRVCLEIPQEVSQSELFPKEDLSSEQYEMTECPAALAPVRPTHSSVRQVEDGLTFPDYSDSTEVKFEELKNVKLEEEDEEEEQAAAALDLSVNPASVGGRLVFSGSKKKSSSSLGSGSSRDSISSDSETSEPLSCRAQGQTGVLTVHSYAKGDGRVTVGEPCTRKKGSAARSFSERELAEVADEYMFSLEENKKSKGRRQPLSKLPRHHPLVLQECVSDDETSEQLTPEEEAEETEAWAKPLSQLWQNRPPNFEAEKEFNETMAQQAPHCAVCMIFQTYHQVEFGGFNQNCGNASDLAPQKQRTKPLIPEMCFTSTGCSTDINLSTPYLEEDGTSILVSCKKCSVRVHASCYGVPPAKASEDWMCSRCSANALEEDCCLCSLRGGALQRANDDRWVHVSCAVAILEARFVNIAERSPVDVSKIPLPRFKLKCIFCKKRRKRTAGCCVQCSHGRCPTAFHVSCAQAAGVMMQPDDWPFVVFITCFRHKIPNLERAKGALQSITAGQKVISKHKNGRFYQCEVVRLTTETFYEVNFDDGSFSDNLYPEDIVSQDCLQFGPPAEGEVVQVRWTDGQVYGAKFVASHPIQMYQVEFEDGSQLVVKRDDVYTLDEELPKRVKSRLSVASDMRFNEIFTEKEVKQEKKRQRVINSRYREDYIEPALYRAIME

In the assay the target is Lysine-specific demethylase 4A (Homo sapiens) (UniProt O75164). Description: qHTS Assay for Inhibitors of JMJD2A-Tudor Domain. Note: nearly all actives have a fitted effect of over 50% in size. The settings on record: AlphaScreen JMJD2A-Tudor / H3K4me3 peptide binding; series mostly up to 114 µM; activity change, negative = inhibition: at the top concentration. The source says:
JMJD2A is a jumonji-domain-containing lysine demethylase that uses Fe(II) together with 2-OG to effect oxidative demethylation of histones. Methylation is one of many […] modification that affect epigenetic transcription. […] It is proposed that the functions of JmjD2A binding to the histones, is to maintain marks after they are installed and to spread the modifications by […], establishing a self-propagating cycle for rapid methylation over a large area of chromatin. […] Thus, small molecule targeting of the JMJD2A-tudor domain interaction with its target methylhistone mark is expected to enable sophisticated experiments probing the fine regulatory pathways leading to selective demethylation of a given methyllysine locus based on the methylation state of adjacent histone marks. A quantitative high throughput AlphaScreen has been developed to identify small molecule inhibitors based on a protocol published by NCGC and SGC [4].
Although AlphaScreen has significant advantages with its utility in a variety of epigenetic target assays, the primary screening data provided in this deposition should be used with caution due to the prevalence of screening artifacts. The top compound concentration tested was high (>100uM) in this assay, which increases number of actives and potential artifacts. An AlphaScreen counterscreen is highly recommended to be run against any putative actives to eliminate non-specific artifacts. Alternatively, one can use other AlphaScreen assays in PubChem to filter out promiscuous hits.
[1] Lee, J. et al. Distinct binding modes specify the recognition of methylated histone H3K4 and H4K20 by JMJD2A-tudor. Nat Struct Mol Biol. 15(1); 109-11. 2008. PMID: 18084306
[2] Yasgar, et al. Compound Management for Quantitative High-Throughput Screening. JALA. 2008 Apr;13(2):79-89. PMID: 18496600
[3] Inglese, et al. Quantitative high-throughput screening: a titration-based approach that efficiently identifies biological activities in large chemical libraries. Proc Natl Acad Sci. 1;103(31):11473-8. 2006. PMID: 16864780
[4] Quinn et al. A homogeneous method for investigation of methyl-dependent protein-protein interactions in epigenetics. Nucleic Acids Res., 38(2):e11. 2010. PMID: […]
[5] Baell,Holloway. New substructure filters for removal of pan assay interference compounds (PAINS) from screening libraries and for their exclusion in bioassays. J Med Chem. 53(7):2719-40. 2010. PMID: 20131845
NIH Molecular Libraries Probe Production Network [MLPCN]
NIH Chemical Genomics Center [NCGC]
Structural Genomics Consortium (SGC)
To each well of a 1,536w plate, 2ul of JMJD2A-Tudor (final 100nM) and 1ul biotinylated histone peptide methylated at Lys4 [b-H3(1-18)K4me3] (final 50nM) were added in 1x PBS buffer, pH 7.4, containing 0.01% Tween-20, using a nanoliter dispenser. Formation of a protein-peptide complex proceeded at room temperature for 30 min. A Kalypsys pin-tool transferred 23nl of library compound solution in DMSO to each well. Following a 30 min incubation of the protein-peptide complex with compounds at room temperature, a mixture of 40 µg/mL each streptavidin-coated donor and nickel chelate acceptor AlphaScreen beads (final 10 µg/mL) was added in a 1ul dispense for a final volume of 4ul, followed by a brief centrifugation (1000 rpm, 1 min). Plates were incubated protected from the light for 20 min at room temperature. Microplates were then read on an EnVision multilabel plate reader using the 1,536 plate HTS AlphaScreen aperture (excitation time 80 ms, measurement time 240 ms).
As to `Cc1cccc(NC(=O)CSC(N)=O)c1C`, the “activity change, negative = inhibition” value was -8.89%. Still for that read-out and setting: the value for `Cc1ccc(NS(=O)(=O)c2cc3c(cc2Br)NC(=O)CO3)cc1C` was -12.9%. Consider `O=C(c1cn2ccccc2n1)N1CCc2c([nH]c3ccccc23)C1c1ccccn1` (centres undefined), for which the “activity change, negative = inhibition” value is -25.6%. As for `CC1CCC2(CC1)N=C(c1ccccc1)C(=O)N2CC(=O)Nc1ccc(F)c(Cl)c1` (centres undefined), the “activity change, negative = inhibition” value is -12.8%. Consider `COc1ccc(OCc2ccc(-c3nc(C#N)c(N4CCN(c5ccccc5)CC4)o3)o2)cc1`, for which the “activity change, negative = inhibition” value is -25.8%. As for `COc1ccc(/C=C/C(=O)c2cc(Br)ccc(=O)c2O)cc1`, the Potency is 31.6 µM (active). In the case of `CCOc1ccc(N(C)Cc2cc(=O)oc3ccc(OC)cc23)cc1`, the Potency is 14.1 µM (active). Regarding `CCOC(=O)c1ccccc1NC(=O)c1nn(-c2ccc(OC)c(Cl)c2)c(=O)c2c1c1ccccc1n2C`, the “activity change, negative = inhibition” value was 0%. The same measure, in the same setting: the value for `CCc1ccc2oc(-c3ccc(NC(=O)c4cc5ccccc5o4)cc3)nc2c1` was 3.27%; that for `CCOC(=O)c1ccc(NC(=O)CCS(=O)(=O)c2ccc(C)cc2)cc1` was -3.88%; that for `COc1ccc(OC)c(CCNC(=O)c2nn(C)c3c2CS(=O)(=O)c2ccccc2-3)c1` was -15.8%.

For the molecule `S=C(NCCc1ccccc1)NCc1ccccc1Cl`, the “activity change, negative = inhibition” value is -6.57%. Turning to `CCc1ccc(S(=O)(=O)N/N=C\c2ccc([N+](=O)[O-])o2)cc1`, the Potency is 50.1 µM (active).

In the case of `O=C(CNC(=O)COc1ccccc1)NCCc1ccccn1`, the “activity change, negative = inhibition” value was -15.4%. In the case of `O=C(NC(=O)c1ccccc1)Nc1ccccc1O`, the “activity change, negative = inhibition” value is -5.35%. The same measure, in the same setting: the value for `Cc1cccc(OCC(=O)NCC(=O)N/N=C/c2ccc(N(C)C)cc2)c1` was -14%; that for `O=C(NCCCn1ccnc1)c1ccccc1F` was -17.2%. Take `COc1ccc(C(=O)c2c(C)c(CCC#N)n3ccccc23)c(OC)c1`: the Potency was 35.5 µM (active). `O=C(CSc1nc(Nc2ccc(F)c(F)c2)c2ccccc2n1)c1ccc(Cl)cc1`: the “activity change, negative = inhibition” value was -15.7%. Still for that read-out and setting: the value for `Cc1ccc(S(=O)(=O)N2CCCc3cc(NS(=O)(=O)c4cc(C)ccc4C)ccc32)cc1` was -24.2%; that for `Cc1ccc(COc2ccc(/C=N/NC(=O)CN3CCCCC3)cc2)cc1` was -22.4%.

Turning to `COc1ccc(CNC(=O)COCc2cc(-c3cccs3)on2)cc1OC`, the “activity change, negative = inhibition” value was -9.9%. On to `COc1ccccc1-c1cc(C(F)(F)F)nc(S(=O)(=O)CCCC(=O)Nc2cc(C)ccc2O)n1`, for which the “activity change, negative = inhibition” value is -24.2%. Consider `CC(C)S(=O)(=O)c1oc(-c2ccc(F)cc2)nc1S(=O)(=O)c1ccc(F)cc1`, for which the “activity change, negative = inhibition” value was -11.1%. Turning to `COc1ccc(N(C(=O)c2cccnc2)S(=O)(=O)c2ccc(OC)c(OC)c2)cc1`, the “activity change, negative = inhibition” value was -16.9%.

For the molecule `O=c1cc2nc(-c3ccccc3)nc(SCCOc3ccc(Cl)cc3)n2[nH]1`, the Potency is 56.2 µM (active). For the molecule `COc1ccccc1/C=N/N1CCN(Cc2ccccc2Cl)CC1`, the Potency is 44.7 µM (active). For `COc1ccccc1CNC(=O)C(=O)NCC(c1ccco1)S(=O)(=O)c1ccc(F)cc1` (centres undefined), the “activity change, negative = inhibition” value was -5.52%. In the case of `Cc1ccc(OCCSc2nc(-c3cccs3)nc3cc(=O)[nH]n23)cc1Cl`, the “activity change, negative = inhibition” value was -29.2%. With `CCN(C(=O)Cn1cc(S(=O)(=O)N2CCN(c3ccccc3F)CC2)c2ccccc2c1=O)c1ccc(C)c(C)c1`, the “activity change, negative = inhibition” value was -16.1%. Same read-out and setting: the value for `Cc1c(CCNC(=O)c2ccc(C(F)(F)F)cc2)sc2nc(-c3ccc(F)cc3)nn12` was -12%. Turning to `COc1ccccc1C(=O)N/C(=C/c1ccco1)C(=O)Nc1ccc(C(=O)O)cc1`, the Potency is 25.1 µM (active). As to `Cc1cc(/C=C(/C#N)C(=O)Nc2ccc(Cl)cc2)c(C)n1-c1cccnc1`, the “activity change, negative = inhibition” value was -11.6%. The same measure, in the same setting: the value for `COc1cccc2cc(-c3cc(=O)oc4cc(C)c(O)cc34)oc12` was -21.7%; that for `Cc1c(NC(=O)C(C)(C)C)cccc1-c1nc2ccccc2s1` was 7.62%; that for `Cc1ccc(S(=O)(=O)n2nc(C)c(S(=O)(=O)N3CCCCCC3)c2C)cc1` was -26.2%.

As to `CCOC(=O)N1CCN(C(=O)C(=O)Nc2sc3c(c2C#N)CC(C)(C)OC3)CC1`, the “activity change, negative = inhibition” value was -9.02%.

For the molecule `O=C(CSc1ncc(-c2ccccc2)[nH]1)Nc1ccc(F)cc1F`, the “activity change, negative = inhibition” value is -25.7%. On to `COc1cccc(CNCc2c(C(=O)O)n(Cc3ccc(C)cc3)c3cc(C)ccc23)c1OC`, for which the “activity change, negative = inhibition” value was -27.8%. On to `CCN(c1ccccc1)S(=O)(=O)c1cc(C(=O)NCc2ccccn2)ccc1C`, for which the “activity change, negative = inhibition” value is -17.2%. For `CC[C@@H](C)[C@@H](C(=O)N1CCN(C(=O)OC(C)(C)C)CC1)n1cc(CCC(=O)O)nn1`, the “activity change, negative = inhibition” value was -14.1%. Turning to `C=Cc1ccc(C(=O)N2CCCC(CCC(=O)N3CCN(c4ccccn4)CC3)C2)cc1` (centres undefined), the Potency is 56.2 µM (active). For `COc1cccc(NC(=O)N(Cc2cn(C)c3ccccc23)C2CCCCCC2)c1`, the “activity change, negative = inhibition” value is -33.3%. As for `N#C/C(=C\c1ccccc1F)c1nc2ccccc2c(=O)[nH]1`, the “activity change, negative = inhibition” value is -15.7%. Same read-out and setting: the value for `Cc1ccc(CN2C(=O)SC(Nc3ccccc3)C2=O)cc1` (centres undefined) was 14.8%; that for `COc1ccc(CNC(=O)C2CCCC2)cc1` was -10.1%. Still for that read-out and setting: next, `CCOC(=O)c1c(NC(=O)c2ccc(S(=O)(=O)N3CCCC(C)C3)cc2)sc2c1CCN(C(C)C)C2` (centres undefined): -29.7%; `COc1ccc(CNCCCNCc2ccc(OC)c(OC)c2)cc1OC`: -8.97%. Regarding `Oc1ccc(N=Nc2nccs2)c(O)c1`, the Potency is 35.5 µM (active).
